Experimental data as given in PubChem BioAssay (Tox21).
Inconclusive results are not listed. Some structures have more than one record in an assay (separate samples or runs), and their calls can disagree. The source made the active and inactive calls. Calls follow the shape of the dose curve; as a rule, active = well fitted curve in the direction sought with a large enough effect in the repeat runs; inconclusive = weak or mixed curves; inactive = no such curve, though single readings can be large; an effect the other way counts as inactive or inconclusive.

How the values were obtained:
[1] = qHTS RealTime-Glo MT Cell Viability Assay in HEK293 cells - 0 hour (AID 1224880); also: top concentration of the series differs between compounds; nearly all actives have a fitted effect of over 45% in size
Method in brief: (§1)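 qHTS format; HEK293 cells with NanoLuc/prosubstrate reagent, 37 C/5% CO2 for 5 h pre-dosing; compounds 23 nL in DMSO; luminescence at each time point reflects viable cells.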

[2] = A CellTox Green Cytotoxicity Assay to monitor cytotoxicity in HEK293 cells - 32 hour (AID 1224881); also: nearly all actives have a fitted effect of over 40% in size
Method in brief: (§2)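 Each value comes from one timepoint of a single continuous run in which HEK293 cells with CellTox Green were exposed to compound for up to 40 h at 37 C, dye fluorescence rising with cell death.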

[3] = A CellTox Green Cytotoxicity Assay to monitor cytotoxicity in HepG2 cells - 0 hour (AID 1224882); also: nearly all actives have a fitted effect of over 35% in size
Method in brief: (§3)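 Continuous culture of HepG2 cells with a membrane-impermeant DNA dye; rising fluorescence marks dead cells. Compound exposure lasted up to 40 h at 37 C, with reads every 8 h from 0 h.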

[4] = A CellTox Green Cytotoxicity Assay to monitor cytotoxicity in HepG2 cells - 32 hour (AID 1224883); also: nearly all actives have a fitted effect of over 50% in size
Method in brief: as §3

[5] = A CellTox Green Cytotoxicity Assay to monitor cytotoxicity in HEK293 cells - 8 hour (AID 1224884); also: nearly all actives have a fitted effect of over 35% in size
Method in brief: as §2

[6] = qHTS RealTime-Glo MT Cell Viability Assay in HepG2 cells - 16 hour (AID 1224885); also: nearly all actives have a fitted effect of over 50% in size
Method in brief: (§4)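 Viability was tracked continuously by NanoLuc luminescence from prosubstrate reduced by living HepG2 cells, at successive time points over 40 h of compound exposure. Cells with reagent were preincubated 5 h at 37 °C before compound addition.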

[7] = qHTS RealTime-Glo MT Cell Viability Assay in HEK293 cells - 24 hour (AID 1224886); also: nearly all actives have a fitted effect of over 50% in size; also: potency is read from the fitted curve at half-maximal effect
Method in brief: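 Viability tracked continuously by luminescence as live cells reduce a prosubstrate for NanoLuc; HEK293 cells preincubated 5 h, compound-treated at 37 C, and read at 0, 8, 16, 24, 32 and 40 h.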

[8] = qHTS RealTime-Glo MT Cell Viability Assay in HEK293 cells - 8 hour (AID 1224887); also: nearly all actives have a fitted effect of over 50% in size; also: potency is read from the fitted curve at half-maximal effect
Method in brief: as §1

[9] = A CellTox Green Cytotoxicity Assay to monitor cytotoxicity in HEK293 cells - 16 hour (AID 1224888); also: nearly all actives have a fitted effect of over 35% in size
Method in brief: as §2

[10] = qHTS RealTime-Glo MT Cell Viability Assay in HepG2 cells - 0 hour (AID 1224889); also: nearly all actives have a fitted effect of over 50% in size
Method in brief: as §4

Measured: Potency

CN=C(N)NC(=O)Nc1c(C)cccc1C
inactive: [1] | [2] | [3] | [4] | [5] | [6] | [7] | [8] | [9] | [10]

CC(C(=O)O)c1ccc(C(=O)c2cccs2)cc1 (stereo not given)
inactive: [1] | [2] | [3] | [4] | [5] | [6] | [7] | [8] | [9] | [10]

CCCCCCCCCCCCCCCC(=O)OCC
inactive: [1] | [2] | [3] | [4] | [5] | [6] | [7] | [8] | [9] | [10]

CC(CCc1ccc(O)cc1)NCCc1ccc(O)c(O)c1 (stereo not given)
inactive: [1] | [2] | [3] | [4] | [5] | [6] | [7] | [8] | [9] | [10]

O=C1OC(=O)c2c(Br)c(Br)c(Br)c(Br)c21
inactive: [1] | [2] | [3] | [4] | [5] | [6] | [7] | [8] | [9] | [10]

FC(F)(F)C(F)(F)C(F)(F)C(F)(F)CCI
inactive: [1] | [2] | [3] | [4] | [5] | [6] | [7] | [8] | [9] | [10]

Cc1ccc(NC(=O)N(C)C)cc1NC(=O)N(C)C
inactive: [1] | [2] | [3] | [4] | [5] | [6] | [7] | [8] | [9] | [10]

CC(C)c1ccc(C#N)cc1
inactive: [1] | [2] | [3] | [4] | [5] | [6] | [8] | [9] | [10]
active: [7] 17.4 µM

CCN(CC)CCOc1ccccc1C(=O)CCc1ccccc1
inactive: [1] | [2] | [3] | [4] | [5] | [6] | [9] | [10]
active: [7] 10.7 µM | [8] 10.7 µM

NC(=O)CCCCC(N)=O
inactive: [1] | [2] | [3] | [4] | [5] | [6] | [7] | [8] | [9] | [10]

CC(CO)(CO)C(=O)O
inactive: [1] | [2] | [3] | [4] | [5] | [6] | [7] | [8] | [9] | [10]

CCC(=O)OCc1ccc(OC)cc1
inactive: [1] | [2] | [3] | [4] | [5] | [6] | [7] | [8] | [9] | [10]

O=C(O)CN1C(=O)c2cccc3cccc(c23)C1=O
inactive: [1] | [2] | [3] | [4] | [5] | [6] | [7] | [8] | [9] | [10]

CCN(CC)CC(=O)Nc1c(C)cccc1C(=O)OC
inactive: [1] | [2] | [3] | [4] | [5] | [6] | [7] | [8] | [9] | [10]

CCO[Si](C)(CCCOCC1CO1)OCC (stereo not given)
inactive: [1] | [2] | [3] | [4] | [5] | [6] | [7] | [8] | [9] | [10]

O=C(O)CNC(=O)c1ccccc1I
inactive: [1] | [2] | [3] | [4] | [5] | [6] | [7] | [8] | [9] | [10]

COC(C)(C)OC
inactive: [1] | [2] | [3] | [4] | [5] | [6] | [7] | [8] | [9] | [10]

O=C(O)c1cccc(C[C@@H]2COc3ccc(OCc4nc5cc(F)ccc5s4)cc3[C@@H]2O)c1
inactive: [1] | [2] | [3] | [4] | [5] | [6] | [7] | [8] | [9] | [10]

Cc1ccccc1S(N)(=O)=O
inactive: [1] | [2] | [3] | [4] | [5] | [6] | [7] | [8] | [9] | [10]

CC(=O)Oc1cccc(O)c1
inactive: [1] | [2] | [3] | [4] | [5] | [6] | [7] | [8] | [9] | [10]

COC(OC)OC
inactive: [1] | [2] | [3] | [4] | [5] | [6] | [7] | [8] | [9] | [10]

COc1ccc2nc(S(=O)Cc3ncc(C)c(OC)c3C)[nH]c2c1 (stereo not given)
21.6 µM (active) and inactive: [7]
24.3 µM (active) and inactive: [8]
inactive: [1] | [2] | [3] | [4] | [5] | [6] | [9] | [10]
